Source: PubChem BioAssay
PostGolgi yeast – growth inhibition of a yeast mutant, post-Golgi transport screen; post-Golgi transport phenotypic cell assay; inhibition, % at 10 µM; 98,000 compounds, 0.9% hits; AID 739;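 note: yeast cells grown in 1536-well plates; yeast grown about 18 h at 30C before absorbance read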
CYP2C9 act – CYP2C9 (human) activation. P11712. recombinant CYP2C9, luciferin-H conversion, luminescence; stronger effect = higher value; factor 1 = untreated enzyme, 0 = blocked. activation factor at 5 µM. AID 1024. 96,000 compounds, 1.4% hits;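 active = activation factor of 2 or more for CYP2C9 at a 5 µM dose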;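 note: 0 = sulfaphenazole-blocked wells and 1 = vehicle-only wells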
CYP2C9 inh – blocks human cytochrome P450 2C9 | P11712 | CYP2C9 Supersomes, luciferin-H conversion, luminescence | inhibition, % at 5 µM | 96,000 compounds, 20% hits | AID 777;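 active = blocking of liver enzyme CYP2C9 beyond about 50% at 5 µM, limit read from the data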
PostGolgi ctrl – growth of the yeast control strain, post-Golgi counter-screen | efflux-deficient yeast background strain, growth absorbance A615, 16 h | inhibition, % at 10 µM | 98,000 compounds, 5% hits | AID 738
CYP2C19 inh – inhibitors of human CYP2C19; P33261; CYP2C19 Supersomes, luciferin-H EGE luminescence, 30 min; inhibition, % at 5 µM; 96,000 compounds, 21% hits; AID 778;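 active = CYP2C19 inhibition above a set limit at 5 µM in the primary screen, cut at about 50% in these data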;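 note: plate controls were negative control wells for no effect and 2.5 mM tranylcypromine positive control for full effect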
Target sequence (P33261 whole entry, looked up): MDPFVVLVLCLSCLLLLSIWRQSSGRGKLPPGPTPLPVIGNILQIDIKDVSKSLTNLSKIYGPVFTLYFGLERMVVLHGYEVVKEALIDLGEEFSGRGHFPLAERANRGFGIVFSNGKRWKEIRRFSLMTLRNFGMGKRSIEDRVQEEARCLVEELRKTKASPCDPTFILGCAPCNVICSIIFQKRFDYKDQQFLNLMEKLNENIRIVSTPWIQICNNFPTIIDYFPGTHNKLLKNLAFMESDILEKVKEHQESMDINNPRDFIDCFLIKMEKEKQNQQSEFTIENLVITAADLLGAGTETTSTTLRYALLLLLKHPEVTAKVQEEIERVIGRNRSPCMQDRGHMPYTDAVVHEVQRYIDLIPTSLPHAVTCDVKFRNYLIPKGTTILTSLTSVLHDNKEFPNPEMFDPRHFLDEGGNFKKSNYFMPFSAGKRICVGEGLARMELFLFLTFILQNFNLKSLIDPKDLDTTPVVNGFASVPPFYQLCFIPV
CYP2C19 activ – increases human CYP2C19 enzyme activity | 96,000 tested, under 10 active | P33261 | activation factor at 5 µM | recombinant CYP2C19, luciferin-H EGE luminescence; stronger effect = higher value; 0 = fully inhibited enzyme, 1 = untreated enzyme;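 active = activation factor of at least 2 at 5 µM in the primary screen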;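 note: 0 = wells with 2.5 mM tranylcypromine and 1 = vehicle-only wells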
* = called active by the depositor; · = not tested or not shown. Rows were chosen to be rich in hits. Some 32% of all compounds tested hit in one or more screens of this group. Cut-off read from the data, not from the text of the source, unless noted: active = inhibition above about 30%; inactive = the rest.

SMILES	PostGolgi yeast	CYP2C9 act	CYP2C9 inh	PostGolgi ctrl	CYP2C19 inh	CYP2C19 activ
COC(=O)c1c(N)n(Cc2ccc(OC)cc2)c2nc3ccccc3nc12	-4	0.3	71*	27	75*	0.3
COc1ccccc1CCNC1CCC(C(C)(C)C)CC1 (configuration not stated)	6	0.9	7	27	32	0.7
CCN1CC=C(c2c[nH]c3ccccc23)CC1	12	1.1	-12	-3	-14	1.1
Cc1cc([P+](=O)O)c(C)n1-c1ccc(Br)cc1	6	1.1	-9	-1	2	1
Cc1ccc2c(c1)N(CCC(=O)N1CCC3(CC1)OCCO3)C(=O)C(C)O2 (configuration not stated)	-4	1.3	-30	5	89*	0.1
Cc1ccc(OCC(=O)N2CCN(C)CC2)c(Br)c1	1	1.1	-13	11	10	0.9
CC(=O)Nc1ccccc1C(=O)OCc1ccc(C(=O)c2ccccc2)cc1	-6	0.3	72*	2	38	0.6
COc1ccccc1N1CCN(Cc2c(F)cccc2Cl)CC1	-2	0.3	68*	0	97*	0
CC1(C)NCCN2C(=O)CSC21 (configuration not stated)	-1	1.1	-7	-2	0	1
OC1(c2ccccc2F)CC2CCC(C1)N2CCN1CCOCC1 (configuration not stated)	14	1.1	-9	-6	-8	1.1
CC1(C)CC(=O)C=C(NCCN2CCN(C(=O)Cc3ccc(Cl)cc3)CC2)C1	·	0.8	21	·	28	0.7
O=c1c2ccccc2nc(-c2ccccc2)n1-n1cccc1	6	0.4	57*	2	53*	0.5
CCOC(=O)c1c(C)n(Cc2ccco2)c2ccc(OC)cc12	8	0.7	29	19	42	0.6
[O-][n+]1onc2c1CCC1N(O)CCC21O (configuration not stated)	-8	0.9	7	9	-16	1.2
NC(=O)CN1CC(c2ccccc2)CC1=O (configuration not stated)	0	1.2	-17	-2	-3	1
Oc1cccc(/C=N/NP(=S)(c2ccccc2)c2ccccc2)c1	-9	0	99*	17	94*	0.1
O=C(C1CC(c2ccc(Cl)c(Cl)c2)=NO1)N1CCC2(CC1)OCCO2 (configuration not stated)	0	1.8	-84	5	96*	0
CCN(CC)CCCN=C(C)c1c(O)n(C2CCCCC2)c(=O)[nH]c1=O	-1	0.9	15	6	50	0.5
COc1ccccc1N1CCN(Cc2ccc(Br)s2)CC1	-5	0.2	78*	4	94*	0.1
COc1cc(/C=C2\C(=O)NC(=O)N(c3ccccc3)C2=O)cc(OC)c1O	0	1.3	-32	4	-8	1.1
Cc1cc(S(=O)(=O)NC(C)C)ccc1OCC(=O)N1CCN(Cc2ccc3c(c2)OCO3)CC1	-7	0.4	59*	5	63*	0.4
CCS(=O)(=O)N1CCCC(C(=O)N2CCC3(CC2)OCCO3)C1 (configuration not stated)	-3	0.9	15	9	58*	0.4
O=C(CN1CC(c2ccccc2)CC1=O)Nc1ccc(F)cc1 (configuration not stated)	12	·	·	13	·	·
O=C(C1CCN(S(=O)(=O)c2ccccc2)CC1)N1CCC2(CC1)OCCO2	5	0.9	11	1	6	0.9
O=S(=O)(c1ccccc1)N1CCCCC1c1cccnc1 (configuration not stated)	0	0.9	6	-4	52*	0.5
SMILES	PostGolgi yeast	CYP2C9 act	CYP2C9 inh	PostGolgi ctrl	CYP2C19 inh	CYP2C19 activ
COc1ccc(C(CC(=O)N2CCC3(CC2)OCCO3)NS(=O)(=O)c2ccc(C)cc2)cc1 (configuration not stated)	-6	1.4	-37	-2	10	0.9
Cc1nn(-c2ccccc2)c(Cl)c1C1C(C#N)=C(N)Oc2c1c(=O)oc1ccccc21 (configuration not stated)	6	0	99*	31*	45	0.6
CC(=NCc1cccnc1)c1c(O)n(-c2ccccc2C)c(=O)[nH]c1=O	10	0.4	60*	2	84*	0.2
Cc1cc(OCC(=O)Nc2cc(C)nn2-c2ccccn2)c2c3c(c(=O)oc2c1)CCC3	·	0.5	48	·	3	1
Cc1ccc(N2C(=O)NC(=O)/C(=C/c3ccc(OC(=O)c4cccs4)cc3)C2=O)cc1	1	1	-2	32*	54*	0.5
CN(C)c1nc(OCCNC(=O)COc2ccc(Cl)cc2Cl)nc(N2CCCCC2)n1	-3	·	·	15	·	·
Cc1ccc(S(=O)(=O)Cc2ccc(C(=O)N3CCC4(CC3)OCCO4)o2)cc1	-1	0.3	70*	-2	62*	0.4
O=C(Nc1cccnc1)c1c(O)c2c(n(Cc3ccccc3)c1=O)CCCC2	-1	0.9	7	38*	-3	1
CCOC(=O)c1c(N)n(CCCOC(=O)c2ccco2)c2nc3ccccc3nc12	13	0.1	86*	0	66*	0.3
COc1cccc(C2=NOC(C(=O)N3CCC4(CC3)OCCO4)C2)c1 (configuration not stated)	-4	1	-2	6	67*	0.3
Cc1ccc(C)c(C2(O)CC(C)N(C)CC2C)c1 (configuration not stated)	-3	1.1	-11	28	-16	1.2
O=C(COc1ccc(Br)cc1)N1CCN(Cc2c[nH]c3ccccc23)CC1	9	0.1	89*	-1	86*	0.1
Nc1ccc(S(=O)(=O)N2CCCCC2c2cccnc2)cc1 (configuration not stated)	6	1	0	1	31	0.7
CC(C)OC(=O)c1c(N)n(Cc2ccco2)c2nc3ccccc3nc12	9	·	·	35*	·	·
CCN(CC)c1ccc(N=Cc2c(O)n(-c3cc(OC)ccc3OC)c(=O)[nH]c2=O)cc1	-13	·	·	-1	·	·
O=C(C1CCC(=O)N1Cc1ccc(F)cc1)N1CCC2(CC1)OCCO2 (configuration not stated)	5	0.8	19	11	27	0.7
Cc1ccc2nc(-c3ccncc3)cc(C(=O)N3CCC4(CC3)OCCO4)c2c1	4	0.5	51*	13	17	0.8
CCOC(=O)C1SC2(C(F)F)CC1(O)c1c(c(OC)c3occc3c1OC)O2 (configuration not stated)	7	0	97*	24	100*	0
CCC(=NCc1ccco1)c1c(O)n(C2CCCCC2)c(=O)[nH]c1=O	15	0.5	51*	45*	96*	0
CSc1ncc(Cl)c(C(=O)O)n1 (tested in a mixture with another compound)	-4	1.3	-26	8	-30	1.3
O=C(Cc1ccccc1)Oc1cccc(N2C(=O)CCC2=O)c1	3	0.8	17	33*	20	0.8
